Avidin fluor: avidin bead compound fluorescence profile. fluorescence (KMESF) at 10 µM. Avidin beads, compound fluorescence 488/530 nm, flow cytometry; hits give high values. 0.38% of 220,000 active; in the data active means fluorescence above about 47
RGS7-Gao reg: human RGS7-Galphao interaction regulation | AID 1439 | Multiplexed bead flow cytometry, RGS7-Galphao binding; actives lie on both sides | binding response (% of control), % at 10 µM | P09471 | 0.35% of 220,000 active; in the data active means binding response below about 49% or above about 150%; inconclusive means no clear call, values can overlap the other calls; inactive means in between;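 further: fluorescent Galphao held in activated GDP-AlF4 state binding bead-coupled RGS7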
Target sequence (P09471 whole entry, looked up): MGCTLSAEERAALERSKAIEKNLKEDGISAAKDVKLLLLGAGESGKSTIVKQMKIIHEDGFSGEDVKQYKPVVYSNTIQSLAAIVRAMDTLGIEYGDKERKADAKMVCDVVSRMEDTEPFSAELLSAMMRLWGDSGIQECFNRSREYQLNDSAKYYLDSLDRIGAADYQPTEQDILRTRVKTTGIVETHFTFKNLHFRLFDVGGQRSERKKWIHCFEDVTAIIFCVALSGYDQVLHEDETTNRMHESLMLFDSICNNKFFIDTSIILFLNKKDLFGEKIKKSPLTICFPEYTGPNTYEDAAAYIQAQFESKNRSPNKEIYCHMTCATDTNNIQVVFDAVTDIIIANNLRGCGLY
GSH fluor: GSH bead compound fluorescence profile | GSH beads flow cytometry, compound fluorescence 488/530 nm; hits give high values | fluorescence (KMESF) at 10 µM | 0.25% of 190,000 active; in the data active means fluorescence above about 89;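 further: glutathione beads carrying GST-tagged Bcl family fusion proteins plus one bare bead set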
RGS8-Gao: regulators of human RGS8-Galphao interaction. P09471. multiplexed bead flow cytometry, RGS8-Galphao binding; actives lie on both sides. response (percent of control binding), % at 10 µM. 0.34% of 220,000 active. AID 1423; in the data active means response below about 60% or above about 140%; inactive means in between;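 further: Galphao activated as the GDP aluminium fluoride complex binding bead-coupled RGS8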
RGS4-Gao reg: human RGS4-Galphao interaction regulation. P09471. Multiplexed bead flow cytometry, RGS4-Galphao binding; actives lie on both sides. binding response (% of control), % at 10 µM. 0.33% of 220,000 active; in the data active means binding response below about 49% or above about 150%; inactive means in between;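 further: fluorescent Galphao activated with aluminum fluoride binding bead-coupled RGS4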
RGS16-Gao HTS: RGS16-Galphao interaction regulator (human) | binding response (% of control), % at 10 µM | O15492+P09471 | bead-based flow cytometry RGS16-Galphao binding, fluorescence; actives lie on both sides | 0.38% of 220,000 active | AID 1441;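 further: Galphao activated by GDP with aluminum fluoride before binding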
Target sequence (O15492 whole entry, looked up): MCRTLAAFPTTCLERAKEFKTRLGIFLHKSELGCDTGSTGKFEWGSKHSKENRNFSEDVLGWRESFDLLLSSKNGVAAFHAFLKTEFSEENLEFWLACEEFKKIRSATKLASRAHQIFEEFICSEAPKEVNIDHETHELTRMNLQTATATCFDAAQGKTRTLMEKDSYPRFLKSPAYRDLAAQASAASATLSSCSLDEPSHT
Target sequence (P09471 whole entry, looked up): as the sequence (P09471 whole entry, looked up) above
RGS4-Gao HTS: RGS4-Galphao interaction regulator (human). shares compounds with RGS16-Gao HTS. multiplexed bead flow cytometry, RGS–Galpha-o binding. RGS4–Galpha-o binding response, % at 10 µM. 99% of 1,600 active. AID 1504;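 further: fluorescently labeled Galpha-o bound to GDP with aluminium fluoride binding biotinylated RGS beads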
Avidin counter: counter-screen: compounds disrupting biotin binding to avidin beads | shares compounds with RGS16-Gao HTS | streptavidin beads, fluorescein-biotin binding, flow cytometry | inhibition, % at 10 µM | 1,700 tested, under 10 active;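 active means inhibition above 50%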;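 further: median green fluorescence of gated singlet beads compared with DMSO control wells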
RGS8-Gao confirm: confirmation of regulators of human RGS8-Galphao interaction; shares compounds with RGS16-Gao HTS; bead-based flow cytometry RGS8-Galphao binding, fluorescence; actives lie on both sides; binding response (% of control), % at 10 µM; 3% of 1,700 active; in the data active means binding response below about 72% or above about 130%; inactive means in between;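 further: Galphao activated as GDP AlF4 complex before binding bead RGS8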
RGS7-Gao confirm: RGS7-Galphao interaction regulation, single point confirmation | shares compounds with RGS16-Gao HTS | bead-based flow cytometry RGS7-Galphao binding; actives lie on both sides | response (percent of control binding), % at 10 µM | 7.8% of 1,700 active | AID 1837; in the data active means response below about 75% or above about 130%; inactive means in between;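 further: fluorescent Galphao activated with GDP and aluminum fluoride binding bead-coupled RGS7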
RGS16-Gao single: RGS16-Galphao interaction regulation, single point confirmation; shares compounds with RGS16-Gao HTS; bead-based flow cytometry, RGS16-Galphao binding; actives lie on both sides; 4% of 1,700 active; response (% of control binding), % at 10 µM; in the data active means response below about 74% or above about 130%; inactive means in between;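 further: Galphao activated as the GDP aluminium fluoride complex binding bead-coupled RGS16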
RGS4-Gao confirm: confirmation of regulators of human RGS4-Galphao interaction | shares compounds with RGS16-Gao HTS | RGS4-Galphao binding, multiplexed bead flow cytometry; actives lie on both sides | binding response (% of control), % at 10 µM | 4% of 1,700 active; in the data active means binding response below about 74% or above about 130%; inactive means in between
RGS19-Gao conf: confirmation of regulators of human RGS19-Galphao interaction; shares compounds with RGS16-Gao HTS; bead-based flow cytometry RGS19-Galphao binding; actives lie on both sides; response (percent of control binding), % at 10 µM; 5% of 1,700 active; AID 1841; in the data active means response below about 50% or above about 160%; inactive means in between
A number is an active result; - = inactive; ? = inconclusive; . = no result given; + = active, no number; [ ] = another dose, or the depositor's remark. This is a sample that favours compounds with a hit; in the whole collection about 1.2% have one here. Unless noted, how the calls were made is not given here.

SMILES	Avidin fluor	RGS7-Gao reg	GSH fluor	RGS8-Gao	RGS4-Gao reg	RGS16-Gao HTS	RGS4-Gao HTS	Avidin counter	RGS8-Gao confirm	RGS7-Gao confirm	RGS16-Gao single	RGS4-Gao confirm	RGS19-Gao conf
C[C@H](NC(=O)c1nc[nH]c1C(=O)NCc1ccccc1)C(=O)OC(C)(C)C	-	26.1	-	41.9	38.7	-	.	-	-	-	-	-	-
Cc1c(CNCC(C)c2ccccc2)c(C(=O)O)c(C)n1Cc1ccccc1 (stereo unspecified)	-	-	-	-	-	-	.	.	.	.	.	.	.
Cc1onc(-c2ccccc2Cl)c1C(=O)Nc1ccc(Cl)cn1	-	?	.	-	-	-	.	.	.	.	.	.	.
COc1ccc(C(CC(=O)c2ccccc2)CC(=O)c2ccccc2)cc1OC	-	?	-	-	-	-	.	.	.	.	.	.	.
O=C(NCc1ccccc1)c1cc2ccccc2o1	-	-	-	-	-	-	.	.	.	.	.	.	.
CCc1ccc2c(COC(=O)c3n[nH]c4ccccc34)cc(=O)oc2c1	-	-	-	143[activator]	-	-	120	-	-	-	-	-	-
O=C(CN1C(=O)NC2(CCCC2)C1=O)Nc1nc(-c2ccc(F)cc2)cs1	-	-	-	-	-	-	.	.	.	.	.	.	.
O=C1N(CN2CCC3(CC2)OCCO3)c2ccccc2C12OCCCO2	-	-	-	-	-	-	.	.	.	.	.	.	.
COc1ccccc1-c1cc(C(=O)NCc2ccc(F)cc2)no1	-	-	-	-	-	-	.	.	.	.	.	.	.
CC(=O)NC1C2CN3CCN(C2)CC1(Cc1ccccc1)C3 (stereo unspecified)	-	-	-	-	-	-	.	.	.	.	.	.	.
CCOC(=O)C1CCN(C(=O)CSc2ccc(Br)cc2)CC1	-	-	-	-	-	-	.	.	.	.	.	.	.
C#CCNC(=O)C1=C[C@H](C)[C@@H](CCCO)[C@H](OCC)O1	-	-	-	-	-	-	.	.	.	.	.	.	.
OCCCN1CCN(CCCOc2ccccc2-c2ccccc2)CC1	-	-	-	-	-	178.9[activator]	106.9	-	-	-	-	-	-
O=C(Nc1ccccn1)c1onc2c1CCCC2	-	-	-	-	-	-	.	.	.	.	.	.	.
CC(=O)c1ccc(NC(=O)Nc2ccccc2)cc1	-	-	-	-	-	-	.	.	.	.	.	.	.
Nc1nc(CCOc2ccc(F)cc2)cs1	-	-	-	-	-	-	.	.	.	.	.	.	.
COc1ccc(-c2cn3c(C)c(C(=O)Nc4cccc(C)n4)sc3n2)cc1	198	181.0[activator]	-	-	-	-	109.8	-	-	-	-	-	-
CCOC(=O)c1c(C)nc(SCC(N)=O)c(C#N)c1-c1ccccc1	-	-	-	-	-	182[activator]	111	-	-	-	-	-	-
CC1CCCC(NC(=O)COC(=O)Cc2cn3ccsc3n2)C1C (stereo unspecified)	.	-19	-	3.7	-58	-64	.	-	-	-	-	-	-
COc1cc(/C=N/Nc2nc(=O)[nH]nc2C)cc([N+](=O)[O-])c1O	-	?	.	-	-	-	.	.	.	.	.	.	.
CC(=O)Oc1ccccc1N1C(=O)c2ccc(C(=O)O)cc2C1=O	-	-	-	-	-	-	.	.	.	.	.	.	.
Fc1ccccc1N1CC(c2ccccc2)C(c2cccs2)=N1 (stereo unspecified)	-	14.7	-	9.2	20.6	-	.	-	-	-	-	-	-
COc1ccc(-c2cc(C(F)(F)F)nc(SCC(=O)N(C)Cc3cn(C)nc3C)n2)cc1OC	-	-	-	-	-	0.0	78	-	-	-	-	-	-
CCCC[n+]1ccn(-c2nc3ccccc3nc2[N-]S(=O)(=O)c2ccccc2)c1	.	.	-	-	-	-	.	-	-	-	-	-	-
CCCc1cc(-c2nc(-c3ccc(Br)cc3)cs2)ccn1	-	-	-	-	-	-6.4	82.7	-	-	-	-	-	-
SMILES	Avidin fluor	RGS7-Gao reg	GSH fluor	RGS8-Gao	RGS4-Gao reg	RGS16-Gao HTS	RGS4-Gao HTS	Avidin counter	RGS8-Gao confirm	RGS7-Gao confirm	RGS16-Gao single	RGS4-Gao confirm	RGS19-Gao conf
CCOc1ccc(NC(=O)C(Cc2ccccc2)NC(=O)C2CCCCC2)cc1 (stereo unspecified)	-	-	-	-	-	-	.	.	.	.	.	.	.
Cc1c(Cl)cccc1NC(=S)Nc1ccc2[nH]c(=O)[nH]c2c1	-	?	.	-	-	-	.	.	.	.	.	.	.
O=C1C(=O)N(Cc2ccccc2)C(=O)N1CCOc1ccccc1	-	-	-	58	-	-	56	-	-	-	-	-	-
C=CCOC(=O)C(=O)/C=C/c1c(C)n(C)n(-c2ccccc2)c1=O	-	154[activator]	-	-	150[activator]	-	.	-	-	-	-	-	-
Cc1c(C(=O)OC(C)C)[nH]c2c1C(=O)CC(C)(C)C2	-	-	-	-	-	-	.	.	.	.	.	.	.
C[C@H](NC(=O)c1nc[nH]c1C(=O)N[C@H](C)c1ccccc1)C(=O)OC(C)(C)C	-	16.8	-	20.6	25.4	15.8	.	-	-	-	-	-	-
CSc1snc(SCC(N)=O)c1C#N	-	-	-	-	-	-	.	.	.	.	.	.	.
COc1ccc(N(CC(=O)NCc2ccc3c(c2)OCO3)C(=O)CCC(=O)Nc2ccccn2)cc1	-	-	-	-	-	-	.	.	.	.	.	.	.
Cc1ccc(S(=O)(=O)N2CCN(c3ccccn3)CC2)cc1	-	?	.	-	-	-	.	.	.	.	.	.	.
O=C(O)CSc1c(-c2ccccc2)[nH]c2ccccc12	-	-	-	-	-	-3.1	77	-	-	-	-	-	-
O=C(NCc1ccccc1Cl)c1ccc(-c2ccccc2)cc1	-	-	-	-	-	-	.	.	.	.	.	.	.
COc1ccccc1N(Cc1cc(=O)[nH]c2ccccc12)C(=O)c1ccccc1	-	?	.	-	-	-	.	.	.	.	.	.	.
CC12CCC(C1)C(C)(C)C2OC(=O)c1ccccc1C(=O)O (stereo unspecified)	-	?	.	-	154.8[activator]	-	.	-	-	-	-	-	-
Clc1ccc(N/N=C/c2ccncc2)cc1Cl	-	-	-	-	-	199[activator]	109	-	-	-	-	-	-
Cc1ccc(N=Nc2ccc(O)c3ncccc23)cc1	-	-	-	-	-	10	68	-	-	-	-	-	-

Assay outcomes as filed in PubChem BioAssay.
